A number with no mark means an inactive call.
Compound: C#CCNC(=O)CCSSCCC(=O)NCCc1ccc(C=O)c(C=O)c1
Assay: lysine labeling ratio R10:1 (500 µM / 50 µM probe), SILAC-ABPP in living cells; higher = lower intrinsic lysine reactivity toward the probe, active = 2 or less
Conditions: HeLa; probe concentrations 500 vs 50 µM
Method in brief: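 For each lysine, R is the median over forward and reverse replicates of the filtered median MS1 peptide ratio of high probe to low probe. The probe, an alkyne-tagged, disulfide-linked lysine probe, was given at 500 µM or 50 µM to living SILAC light and heavy HeLa cells in PBS at room temperature, with label swaps. Values are capped at 20.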

Chain of UniProt Q86XX4 (Q86XX4 whole entry): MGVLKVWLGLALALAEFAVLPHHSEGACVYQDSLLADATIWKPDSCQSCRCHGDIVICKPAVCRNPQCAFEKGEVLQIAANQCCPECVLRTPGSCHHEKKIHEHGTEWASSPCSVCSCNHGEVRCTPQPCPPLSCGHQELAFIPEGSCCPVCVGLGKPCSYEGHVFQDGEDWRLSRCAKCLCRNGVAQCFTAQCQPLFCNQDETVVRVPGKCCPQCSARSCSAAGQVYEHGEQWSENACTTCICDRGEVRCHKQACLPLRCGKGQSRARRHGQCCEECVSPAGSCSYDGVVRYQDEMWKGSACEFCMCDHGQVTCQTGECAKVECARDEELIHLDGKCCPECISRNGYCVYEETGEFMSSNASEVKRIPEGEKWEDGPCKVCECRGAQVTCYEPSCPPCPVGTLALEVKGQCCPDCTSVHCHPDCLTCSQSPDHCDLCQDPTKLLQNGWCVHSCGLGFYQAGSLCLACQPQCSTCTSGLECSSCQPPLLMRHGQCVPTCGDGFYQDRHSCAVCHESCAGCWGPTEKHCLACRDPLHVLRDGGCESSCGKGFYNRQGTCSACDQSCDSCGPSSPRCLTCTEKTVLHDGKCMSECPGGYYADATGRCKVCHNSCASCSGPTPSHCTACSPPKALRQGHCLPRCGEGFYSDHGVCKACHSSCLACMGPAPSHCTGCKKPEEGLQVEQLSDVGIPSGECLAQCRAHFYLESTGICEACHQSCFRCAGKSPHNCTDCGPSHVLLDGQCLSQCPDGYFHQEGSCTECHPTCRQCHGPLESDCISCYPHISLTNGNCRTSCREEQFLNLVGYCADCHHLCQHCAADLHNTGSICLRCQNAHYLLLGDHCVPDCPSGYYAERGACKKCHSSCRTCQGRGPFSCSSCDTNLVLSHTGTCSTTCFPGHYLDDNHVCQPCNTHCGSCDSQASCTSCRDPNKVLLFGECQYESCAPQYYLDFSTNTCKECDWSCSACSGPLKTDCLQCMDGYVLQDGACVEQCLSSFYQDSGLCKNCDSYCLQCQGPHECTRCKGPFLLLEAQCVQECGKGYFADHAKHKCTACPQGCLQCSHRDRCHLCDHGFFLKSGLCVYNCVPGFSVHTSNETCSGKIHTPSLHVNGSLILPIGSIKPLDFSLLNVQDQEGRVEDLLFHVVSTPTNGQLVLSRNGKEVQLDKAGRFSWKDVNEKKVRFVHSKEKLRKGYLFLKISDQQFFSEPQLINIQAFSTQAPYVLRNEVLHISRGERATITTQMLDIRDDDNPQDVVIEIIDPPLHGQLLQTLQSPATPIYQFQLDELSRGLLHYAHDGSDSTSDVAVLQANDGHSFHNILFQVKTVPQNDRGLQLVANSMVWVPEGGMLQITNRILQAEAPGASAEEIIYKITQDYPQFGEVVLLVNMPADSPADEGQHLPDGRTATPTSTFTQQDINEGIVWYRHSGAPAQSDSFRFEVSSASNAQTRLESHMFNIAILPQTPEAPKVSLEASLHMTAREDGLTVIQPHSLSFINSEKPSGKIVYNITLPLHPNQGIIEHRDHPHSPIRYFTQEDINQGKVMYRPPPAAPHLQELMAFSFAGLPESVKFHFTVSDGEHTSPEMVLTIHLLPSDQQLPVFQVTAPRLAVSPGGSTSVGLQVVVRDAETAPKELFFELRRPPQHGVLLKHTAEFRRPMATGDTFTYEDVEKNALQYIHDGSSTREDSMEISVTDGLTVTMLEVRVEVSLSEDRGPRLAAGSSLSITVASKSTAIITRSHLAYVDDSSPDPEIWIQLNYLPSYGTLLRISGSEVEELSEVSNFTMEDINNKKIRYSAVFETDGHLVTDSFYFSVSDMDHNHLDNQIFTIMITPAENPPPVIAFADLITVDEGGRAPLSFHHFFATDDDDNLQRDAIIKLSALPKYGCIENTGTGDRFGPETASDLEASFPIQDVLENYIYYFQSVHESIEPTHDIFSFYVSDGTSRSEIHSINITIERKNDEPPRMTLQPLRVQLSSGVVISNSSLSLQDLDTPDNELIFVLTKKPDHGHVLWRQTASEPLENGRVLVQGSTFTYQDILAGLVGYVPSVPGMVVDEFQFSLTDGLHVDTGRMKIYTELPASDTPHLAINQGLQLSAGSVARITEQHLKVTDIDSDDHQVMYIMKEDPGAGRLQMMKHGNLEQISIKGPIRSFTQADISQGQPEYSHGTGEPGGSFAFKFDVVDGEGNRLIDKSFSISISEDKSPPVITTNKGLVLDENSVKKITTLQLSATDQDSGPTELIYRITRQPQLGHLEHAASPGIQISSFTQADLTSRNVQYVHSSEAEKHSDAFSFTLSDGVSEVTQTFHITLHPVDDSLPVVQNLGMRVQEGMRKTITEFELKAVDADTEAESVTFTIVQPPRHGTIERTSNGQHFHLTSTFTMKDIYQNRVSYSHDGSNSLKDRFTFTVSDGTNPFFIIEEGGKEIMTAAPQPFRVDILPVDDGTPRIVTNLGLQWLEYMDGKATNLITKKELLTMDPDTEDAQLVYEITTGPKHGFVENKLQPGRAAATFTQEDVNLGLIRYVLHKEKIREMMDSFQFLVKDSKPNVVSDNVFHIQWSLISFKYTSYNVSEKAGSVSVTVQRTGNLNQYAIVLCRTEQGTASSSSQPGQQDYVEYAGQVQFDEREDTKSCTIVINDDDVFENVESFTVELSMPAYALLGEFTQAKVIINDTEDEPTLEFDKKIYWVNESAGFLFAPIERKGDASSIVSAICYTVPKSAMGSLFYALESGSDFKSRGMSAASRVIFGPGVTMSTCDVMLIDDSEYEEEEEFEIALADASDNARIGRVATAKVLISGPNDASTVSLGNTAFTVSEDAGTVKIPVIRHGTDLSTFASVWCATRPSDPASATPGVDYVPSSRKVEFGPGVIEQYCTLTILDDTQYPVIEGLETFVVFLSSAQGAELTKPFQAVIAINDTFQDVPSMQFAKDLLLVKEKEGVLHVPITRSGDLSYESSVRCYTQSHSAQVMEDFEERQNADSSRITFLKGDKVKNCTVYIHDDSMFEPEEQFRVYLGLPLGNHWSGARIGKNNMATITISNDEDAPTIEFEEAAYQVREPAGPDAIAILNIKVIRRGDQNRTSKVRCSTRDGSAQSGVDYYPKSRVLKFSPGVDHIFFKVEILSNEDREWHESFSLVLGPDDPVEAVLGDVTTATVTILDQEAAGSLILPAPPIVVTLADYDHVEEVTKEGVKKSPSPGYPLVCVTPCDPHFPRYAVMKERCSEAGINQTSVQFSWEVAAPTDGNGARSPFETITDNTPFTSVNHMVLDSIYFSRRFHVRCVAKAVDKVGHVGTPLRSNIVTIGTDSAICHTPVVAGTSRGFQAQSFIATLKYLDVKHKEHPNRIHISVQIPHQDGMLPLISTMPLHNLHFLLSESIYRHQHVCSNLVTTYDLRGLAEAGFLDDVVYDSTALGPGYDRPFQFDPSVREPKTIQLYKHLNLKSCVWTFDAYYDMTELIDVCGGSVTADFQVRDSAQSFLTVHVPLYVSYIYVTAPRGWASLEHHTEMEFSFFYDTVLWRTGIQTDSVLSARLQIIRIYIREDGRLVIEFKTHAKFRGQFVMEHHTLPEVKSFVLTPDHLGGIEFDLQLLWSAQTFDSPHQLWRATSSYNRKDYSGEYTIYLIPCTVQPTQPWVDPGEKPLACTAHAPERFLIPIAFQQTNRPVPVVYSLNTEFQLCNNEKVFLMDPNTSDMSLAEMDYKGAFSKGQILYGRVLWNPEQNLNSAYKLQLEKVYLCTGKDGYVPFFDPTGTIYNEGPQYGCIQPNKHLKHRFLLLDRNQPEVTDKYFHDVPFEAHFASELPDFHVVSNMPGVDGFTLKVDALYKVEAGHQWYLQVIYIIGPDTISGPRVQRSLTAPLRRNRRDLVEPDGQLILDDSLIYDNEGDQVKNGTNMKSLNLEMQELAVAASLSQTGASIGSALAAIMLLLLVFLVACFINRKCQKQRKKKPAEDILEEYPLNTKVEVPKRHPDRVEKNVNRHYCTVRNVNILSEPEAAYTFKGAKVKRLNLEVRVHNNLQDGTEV
Chain of UniProt O15260 (O15260 whole entry): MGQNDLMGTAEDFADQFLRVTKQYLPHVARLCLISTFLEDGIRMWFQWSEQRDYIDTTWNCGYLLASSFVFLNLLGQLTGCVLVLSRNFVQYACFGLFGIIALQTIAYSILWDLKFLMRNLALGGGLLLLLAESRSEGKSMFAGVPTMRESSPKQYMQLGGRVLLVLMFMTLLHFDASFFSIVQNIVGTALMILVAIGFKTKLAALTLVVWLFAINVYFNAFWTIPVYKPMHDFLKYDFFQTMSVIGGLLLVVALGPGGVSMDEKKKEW
Chain of UniProt Q9NX63 (Q9NX63 whole entry): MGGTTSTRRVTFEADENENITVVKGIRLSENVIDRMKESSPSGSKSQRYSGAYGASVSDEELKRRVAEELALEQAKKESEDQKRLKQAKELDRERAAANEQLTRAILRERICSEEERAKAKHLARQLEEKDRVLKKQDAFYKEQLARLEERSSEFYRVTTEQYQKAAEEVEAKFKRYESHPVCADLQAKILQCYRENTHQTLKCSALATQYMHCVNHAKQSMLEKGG
Chain of UniProt Q96JJ7 (Q96JJ7 whole entry): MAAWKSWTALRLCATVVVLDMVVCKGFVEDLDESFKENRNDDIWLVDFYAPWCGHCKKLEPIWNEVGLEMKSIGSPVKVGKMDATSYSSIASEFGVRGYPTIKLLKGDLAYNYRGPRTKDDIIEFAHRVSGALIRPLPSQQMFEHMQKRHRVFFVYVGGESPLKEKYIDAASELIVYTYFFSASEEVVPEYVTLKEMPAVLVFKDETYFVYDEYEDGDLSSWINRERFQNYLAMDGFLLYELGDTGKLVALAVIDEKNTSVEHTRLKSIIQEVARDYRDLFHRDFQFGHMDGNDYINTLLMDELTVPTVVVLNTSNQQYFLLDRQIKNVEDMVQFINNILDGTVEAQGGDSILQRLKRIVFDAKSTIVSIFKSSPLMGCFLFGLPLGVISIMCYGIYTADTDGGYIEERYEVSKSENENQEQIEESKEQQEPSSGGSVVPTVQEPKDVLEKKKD

| Target | lysine labeling ratio R10:1 |
| --- | --- |
| PTPRF (lysine site: K61) (UniProt P10586) | 1.48 (active) |
| CD109 (lysine site: K1291) (UniProt Q6YHK3) | 2.41 |
| ITGA3 (lysine site: K895) (UniProt P26006) | 2.18 |
| ITGB5 (lysine site: K519) (UniProt P18084) | 0.882 (active) |
| FN1 (lysine site: K1623) (UniProt P02751) | 1.34 (active) |
| ITGA6 (lysine site: K569) (UniProt P23229) | 2.54 |
| CCT4 (lysine site: K21) (UniProt P50991) | 3.58 |
| UniProt Q8WXI7 (lysine site: K12467) | 5.1 |
| PFKP (lysine site: K688) (UniProt Q01813) | 1.74 (active) |
| LNPEP (lysine site: K923) (UniProt Q9UIQ6) | 5.14 |
| UniProt P09758 (lysine site: K84) | 5.29 |
| FRAS1 (lysine site: K3278) (UniProt Q86XX4) | 2.1 |
| CYR61 (lysine site: K208) (UniProt O00622) | 2.96 |
| LAMA5 (lysine site: K2451) (UniProt O15230) | 3.17 |
| PTGES2 (lysine site: K225) (UniProt Q9H7Z7) | 1.93 (active) |
| UniProt P14618 (lysine site: K498) | 1.49 (active) |
| ITGB1 (lysine site: K107) (UniProt P05556) | 1.41 (active) |
| FRAS1 (lysine site: K1628) (UniProt Q86XX4) | 3.34 |
| FLNA (lysine site: K1164) (UniProt P21333) | 1.16 (active) |
| UniProt P48047 (lysine site: K98) | 1.89 (active) |

| Target | lysine labeling ratio R10:1 |
| --- | --- |
| EPHA2 (lysine site: K476) (UniProt P29317) | 3.45 |
| UniProt P83731 (lysine site: K93) | 6.58 |
| LAMC1 (lysine site: K1355) (UniProt P11047) | 1.67 (active) |
| PLXNB2 (lysine site: K941) (UniProt O15031) | 2.31 |
| SURF4 (lysine site: K154) (UniProt O15260) | 4.16 |
| TLN1 (lysine site: K1332) (UniProt Q9Y490) | 5.83 |
| CHCHD3 (lysine site: K37) (UniProt Q9NX63) | 1.57 (active) |
| CLTC (lysine site: K619) (UniProt Q00610) | 2.75 |
| CACNA2D1 (lysine site: K106) (UniProt P54289) | 3.84 |
| SEMA3C (lysine site: K106) (UniProt Q99985) | 0.653 (active) |
| ASPH (lysine site: K609) (UniProt Q12797) | 1.47 (active) |
| LMAN1 (lysine site: K346) (UniProt P49257) | 9.39 |
| ANPEP (lysine site: K104) (UniProt P15144) | 1.17 (active) |
| TKT (lysine site: K144) (UniProt P29401) | 10.4 |
| MARS (lysine site: K729) (UniProt P56192) | 1.58 (active) |
| CD82 (lysine site: K114) (UniProt P27701) | 0.977 (active) |
| SURF4 (lysine site: K139) (UniProt O15260) | 3.69 |
| PEBP1 (lysine site: K113) (UniProt P30086) | 2.7 |
| ROBO1 (lysine site: K297) (UniProt Q9Y6N7) | 3.3 |
| UniProt Q96JJ7 (lysine site: K119) | 3.06 |

From the supplement of paper PMC11001985
